KDM5B inhibitor = blocks human KDM5B histone demethylase activity; Q9UGL1; KDM5B demethylase, FDH-coupled NADH fluorescence (FDH is formaldehyde dehydrogenase); Potency, µM (titrated, usually from 57.7 µM), usual class: inhibitors; 220,000 compounds, 2.6% hits; active = well fitted inhibition curve with a large enough effect; also: 0% is about no effect; nearly all actives have a fitted effect of over 70% in size
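Measured: NADH fluorescence change, 30 min, RT. System: KDM5BΔAP 200 nM final, H3K4me3 peptide, α-KG, Fe(II), ascorbate, NAD⁺ plus FDH, pH 7.5 HEPES. Compounds: titrated, 10 min pre-incubation with enzyme.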
An asterisk follows results filed as active; i = inactive. Only a selection was taken, and hits are over-represented in it overall. Potency is read from the fitted curve at half-maximal effect.

SMILES	KDM5B inhibitor
Cc1ccc(Cn2c(C3CCN(C(=O)c4ccc(C(C)(C)C)cc4)CC3)n[nH]c2=O)cc1	i
COc1ccc(C(C)NC(=O)CCc2ncc(-c3ccccc3)o2)cc1F (centres undefined)	i
CC(C)c1ccc(CNC(=O)CN2CC3CC(C2)[C@H]2CCCC(=O)N2C3)cc1 (some centres undefined)	i
COc1ccc(CNC(=O)C2CCN(C(=O)c3cc4c(=O)[nH]c(C)cn4n3)CC2)cc1	i
O=C(CCc1ccccc1)N1CCc2c(nc(-c3ccc(F)cc3)[nH]c2=O)C1	i
O=C(NC1CCCCC1)C(c1ccccc1)N(C(=O)c1cnccn1)c1cccs1 (centres undefined)	i
COCCNc1ccc2nnc(C)n2n1	i
Cc1ccc(Nc2c(-c3ccc(N4CCOCC4)cc3)nc3ncccn23)cc1C	i
Cc1ccc(-c2nc(C3CC(=O)N(c4ccc(Cl)cc4)C3)no2)c(C)c1 (centres undefined)	i
CCN(CC)c1cc(CCC(=O)O)ccn1	i
CC(C)Nc1cc(N2CCN(Cc3ccccc3F)C(CCO)C2)ncn1 (centres undefined)	i
Cc1c(Cl)cccc1N(CC(=O)Nc1ccc2c(c1)OCO2)S(C)(=O)=O	i
N#Cc1cccc(NC(=O)N2CCc3c(nc(-c4ccc(F)cc4)[nH]c3=O)C2)c1	20µM*
C=CCOc1cccc(CNC(C)(C)CO)c1	i
C=CCNC(=O)c1ccccc1NC(=O)c1ccccn1	i
O=C(/C=C/c1ccc(OCCCF)cc1)N1CCN(Cc2ccccc2)CC1	i
CC(Sc1nnc(-c2cccs2)n1C1CC1)C(=O)N1CCc2ccccc2C1 (centres undefined)	i
COc1ccc(-c2ccc3nnc(CNC(=O)COc4ccccc4)n3n2)cc1	28.2µM*
Cc1cc(-c2csc(NC3CCCCC3)n2)c(C)n1NC(=O)c1nn(C)c(=O)c2ccccc12	i
Cc1ccc(NC(=S)Nc2ccccc2)nc1	i
CC(C)CCNC(=O)CSc1nc2ccsc2c(=O)n1Cc1ccccc1	i
Cc1ccc(S(=O)Cc2nc(-c3ccc(C(=O)NCc4cccnc4)cc3)oc2C)cc1 (centres undefined)	i
C=CCNC(=O)NC(=O)CN(CC)c1cccc(F)c1	i
O=C(Cn1nc(-c2ccccc2)c2ccccc2c1=O)N1CCOCC1	i
O=C1c2cnc(-c3cccc(F)c3)nc2OCCN1c1ccccc1	i
SMILES	KDM5B inhibitor
COc1ccc(F)c(CN2CCCC(O)(CN3CCC(CCO)CC3)C2=O)c1 (centres undefined)	i
Cc1ccc(C)c(NC(=O)c2ccc3c(c2)CCC3)c1	i
O=C(c1cccc(F)c1)N1CCN(c2nnc3ccc(Cl)cn23)CC1	14.1µM*
O=C(N[C@H]1C[C@H]2C(=O)NC[C@@H](CCC(=O)N3CCN(c4ccccc4)CC3)N2C1)C1CC1	i
O=C(COC(=O)c1ccc2ccccc2n1)Nc1cccc2ccccc12	i
COc1ccccc1Nc1nc(N2CCOCC2)c2cnn(C)c2n1	i
Cc1ccc2c(C)c(C(=O)NCC(c3cccs3)N3CCOCC3)oc2c1 (centres undefined)	i
O=C(NCc1ccc(F)cc1)c1nc(-c2ccc(F)cc2)c2cnccn12	35.5µM*
COc1ccc(S(=O)(=O)N2CCN(C(=O)c3cn[nH]c3-c3ccccc3)CC2)cc1	i
N#Cc1ccc(CN2C[C@@H]3C[C@H]2C(=O)N(Cc2ccccc2)c2ccccc2O3)cc1	28.2µM*
CCN(CC)S(=O)(=O)c1ccc2cc(OC)ccc2c1	i
CCn1ncc(C(=O)Nc2ccc(F)cc2)c1C	i
COc1ccc(C(=O)N2CCc3c(nc4cc[nH]n4c3=O)C2)c(C)c1	28.2µM*
COc1cccc(NC(=O)CSc2nc3ccccc3c(=O)n2-c2ncn[nH]2)c1	i
CC(=O)N1CCN(c2nc3c(s2)CC(C(=O)Nc2cc(Cl)ccc2F)CC3)CC1 (centres undefined)	i
Cc1ccc(CNC(=O)c2cc(-c3ccc(Cl)cc3)on2)cc1	i
O=C(NCC1(O)CCCNCC1)c1ccc(-n2cnnc2)cc1 (centres undefined)	i
CC1CCN(C(=O)c2ccccc2OCC2CCCN(Cc3nccs3)C2)CC1 (centres undefined)	i
CN(Cc1cccc(Cl)c1Cl)C(=O)CCNC(=O)Nc1ccccc1	i
COc1ccc(-c2nc3c(c(=O)[nH]2)CCN(C(=O)COc2ccc(F)c(F)c2)C3)cc1	22.4µM*
C=CCNc1nc(C(=O)OCc2cccc(F)c2F)cs1	i
c1csc(-c2ccnc3nc(C4CCC4)nn23)c1	i
CC(C)c1noc(-c2cccn3c(CNC(=O)c4c(F)cccc4Cl)nnc23)n1	15.8µM*
Cc1ccc(-c2cnc(CCC(=O)Nc3ccccc3O)o2)cc1C	i
Cc1ccc(CC(=O)NC2CCN(c3nnc4cccc(C)n34)CC2)cc1	31.6µM*
SMILES	KDM5B inhibitor
Cc1cc(C)c(C#N)c(N2CCC3(CCC(=O)N(CC(C)O)C3)CC2)n1 (centres undefined)	28.2µM*
CCn1c(CO)nnc1C1CC(NC(=O)Cc2c[nH]c3ccccc23)C1 (centres undefined)	i
COc1ccc(CNC(=O)C[C@@H]2C[C@@H](C(C)C)[C@H](CNC(=O)c3ccc(NC(C)=O)cc3)C=C2C)cc1	i
COc1ccc(NC(=O)c2cn3ccnc(-c4ccc(C)cc4)c3n2)c(OC)c1	i
O=C(Cn1c(=O)nc(-c2ccccc2)c2ccccc21)NCc1ccc(F)cc1	i
O=C(Nc1cccc(F)c1)N1Cc2[nH]cnc2C[C@H]1c1nc(-c2ccc(C(F)(F)F)cc2)no1	i
N#CCc1nc(-c2ccc3c(c2)OCCO3)cs1	i
O=C(Nc1ccccc1Br)C1CC2CCCC(C1)C2=O (centres undefined)	i
Cc1nc(CNCc2cccc(NC(=O)c3cccc(F)c3)c2)cs1	i
COc1cccc(-c2nc(CC(=O)NC3CCN(Cc4ccccc4)CC3)cs2)c1	i
CCOC(=O)CNC(=O)CSc1cn(CC(=O)N2CCCC2)c2ccccc12	i
CCCc1noc(-c2ccn3c(CNC(=O)c4ccc5ccccc5n4)nnc3c2)n1	12.6µM*
NC(=O)NC(=O)COC(=O)c1cc(Cl)cc(Cl)c1	i
Cc1cccc(Nc2nc3c(c(=O)[nH]c(=O)n3C)n2CC(=O)O)c1C	i
CCCCn1c(NCc2c[nH]c3ccccc23)nc2ccccc21	i
Cc1ccnn1CC(=O)NCc1cccnc1Oc1cccc(C(F)(F)F)c1	i
Cc1ccc(C(=O)NCC2(c3ccccc3)CC2)cc1C	i
CN(C)C[C@@H]1CN(Cc2ccccn2)C[C@H]1NC(=O)c1c[nH]c2ccccc12	i
O=C(c1ccc(Cl)cc1)N1CCC(N2CCCCCC2=O)CC1	i
O=C(NCc1nnc2ccc(-c3ccccc3)nn12)c1cc(F)ccc1Cl	17.8µM*
COCCNC(=O)c1cc(-c2ccc(OC)cc2)nc2c1c(C1CCCN1)nn2C (centres undefined)	79.4µM*
COc1cc(OC)cc(C(=O)N2CCN(C(=O)c3cccs3)CC2)c1	i
COC(=O)c1ccc(CN(C)C(=O)CCc2ncc(-c3ccccc3F)o2)cc1	i
Cc1ccccc1C(=O)NCc1nnc2cc(-c3nc(C4CC4)no3)ccn12	28.2µM*
